Screening results: PubChem BioAssay, several laboratories
E coli growth-1: reduces bacterial viability in AddAB counter-screen | E. coli V3065 growth, OD600 absorbance, 18 h | inhibition, % at 11.9 µM | actives 0.27% (n = 330,000) | AID 449728;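 active means inhibition above the campaign's mean inhibition across all tested compounds plus 3 SD, cut at about 9.9% in these data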;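 further: uninfected addAB+ strain grown without phage in ampicillin broth; 0% = DMSO wells and 100% = ciprofloxacin 0.95 µg/ml wells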
phage Ecoli inh: E. coli growth loss with phage present; AID 651602; inhibition, % at 11.9 µM; growth absorbance; actives 0.26% (n = 360,000); in the data active means inhibition above about 11%
AddAB inh: less growth of phage-infected E. coli with AddAB. E. coli expressing H. pylori AddAB, absorbance growth. inhibition, % at 11.9 µM. actives 0.29% (n = 330,000); in the data active means inhibition above about 12%;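 further: 0% = vehicle wells of infected cells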
Tat transport: blocks Tat-dependent protein export in E. coli; inhibition, % at 10 µM; actives 0.036% (n = 340,000); E. coli MC4100 TorA-mCherry Tat export, fluorescence;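 active means mean replicate inhibition at least 50% and at least half of replicates individually reaching 50%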;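 further: exported cargo escapes ClpAP degradation while cytoplasmic cargo is degraded and loses fluorescence; 0% = median of neutral control wells and 100% = median of NaSCN control wells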
E coli growth-2: blocks Escherichia coli growth; OD600 absorbance (no concentration beside the values); actives 0.21% (n = 330,000); OD600, 23 h; stronger effect = lower value;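 active means OD600 absorbance below the run mean of sample wells minus 3.6 SD, in any replicate, cut at about 0.56 in these data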
Active calls of the source: *; i = inactive; nt = no result given. Hits are enriched below; roughly 0.5% of the tested compounds scored in any of these assays.

SMILES	E coli growth-1	phage Ecoli inh	AddAB inh	Tat transport	E coli growth-2
CCOc1ccc(N(CC(=O)Nc2ccc(F)c(F)c2)S(=O)(=O)c2c(C)noc2C)cc1	1	3	5	1	0.67
Cc1nc(N)c(Cc2ccc(Cl)cc2Cl)c(N)n1	3	5	5	-10	0.48*
CCC(CC)=NN=Cc1c(O)n(CC)c2cc(C3=NNC(=O)CC3)ccc12	nt	nt	nt	nt	0.78
CC(=O)c1cc(F)c(N2CCN(C(=O)c3ccco3)CC2)cc1C	2	0	2	-4	0.74
O=[N+]([O-])c1ccc(/C=C/C2=NN(c3ccccc3)C(c3ccco3)C2)o1 (stereo not drawn)	nt	20*	nt	-10	0.62
CC(C)(C)C1COC(=O)C(NC(=O)OCC2c3ccccc3-c3ccccc32)CC=CCC(CC(=O)NC(CO)Cc2ccccc2)C(=O)N1 (stereo not drawn)	nt	nt	nt	nt	0.65
CCCCCCCCCCCCCCCC[N+](C)(C)CC	-2	2	-2	13	0.061*
Nc1nnnn1N=Cc1ccc(N2CCCCC2)c([N+](=O)[O-])c1	nt	nt	nt	nt	0.68
Cc1ccc(-n2ncc(C#N)c2N=CN2CCOCC2)cc1	nt	nt	nt	nt	0.68
CCn1cc(C(=O)O)c(=O)c2cc3c(cc21)OCO3	97*	nt	97*	nt	nt
O=C(Nc1ccc(Cl)c(Cl)c1)Nc1ccccc1O	5	7	4	12	0.46*
CCN1CSC(=S)N(Cc2ccc(OC)cc2)C1	0	0	1	-30	0.5*
O=C(Cn1c(CO)nc2ccccc21)NCCc1ccc(F)cc1	10*	4	10	2	0.69
CC(C)c1c(C(=O)N/N=C/c2ccc3c(c2)OCO3)nnn1-c1nonc1N	-2	-2	5	3	nt
CCc1nnc(NN=Cc2ccc(N3CCC(C)CC3)c([N+](=O)[O-])c2)n1N	nt	nt	nt	nt	0.71
COc1ccc(/C=C/C(O)=C(\C#N)c2nnc(N3CCOCC3)n2-c2ccccc2)cc1OC	-1	0	1	-7	0.43*
CCN1C(=O)C2C(c3ccc(-c4ccc(F)cc4)c(OC)c3)N3CCCC[C@@]3(C(=O)OC)C2C1=O (stereo partly drawn)	nt	nt	nt	nt	0.7
CCCN=C1CC(C)(C)CC(=O)/C1=C(\O)CCC	nt	nt	nt	nt	0.69
O=C(c1ccc(O)c(Br)c1)c1cc(Br)ccc1O	nt	11	nt	-6	0.39*
S=C(NCCNCc1ccccc1)NC1CCCCC1	98*	nt	98*	nt	nt
Cc1cc(C)cc(N=Cc2ccc([N+](=O)[O-])s2)c1	0	8	2	1	0.54*
O=C(Nc1cccnc1)Nc1ccc(F)c(Cl)c1	0	7	2	-9	0.54*
CCC(=O)NC(c1ccco1)c1cc(Cl)c2cccnc2c1OC (stereo not drawn)	-1	1	0	-20	0.68
Cc1noc(NS(=O)(=O)c2ccc(NC(=O)C(C)(C)C)cc2)c1C	1	5	1	-5	0.68
S=C(NCc1ccccc1)NCc1cccc(CNC(=S)NCc2ccccc2)c1	10*	7	10	-4	0.72
SMILES	E coli growth-1	phage Ecoli inh	AddAB inh	Tat transport	E coli growth-2
O=C(Nc1ccc(S(=O)(=O)N2CCOCC2)cc1)c1ccc([N+](=O)[O-])o1	4	6	6	-12	0.66
O=[N+]([O-])c1ccc(NC(=S)NCCc2ccc(F)cc2)cc1	10	9	11	-14	0.46*
CC(C)N1CCc2c(sc(NC(=O)c3nc4ccccc4s3)c2C(N)=O)C1	-2	0	-2	-5	0.69
OC(c1cc(-c2ccc(C(F)(F)F)cc2)nc(C(F)(F)F)c1)C1CCCCN1 (stereo not drawn)	6	7	3	12	0.49*
CC(=O)c1ccc(NC(=S)Nc2ccc(Br)c(Cl)c2)cc1	1	9	1	-13	0.51*
O=C1C=C(c2cccc3c2sc2ccccc23)CC(c2ccc(Cl)cc2)C1 (stereo not drawn)	nt	nt	nt	nt	0.78
CC(C)(C)NC(=O)CCN(N=Cc1ccccc1O)C1=NS(=O)(=O)c2ccccc21	nt	nt	nt	nt	0.67
Cc1cccc(-c2nnc(NC(=O)c3ccc(Cl)cc3)o2)c1	-1	-2	3	-1	0.52*
O=C(Cc1cccs1)NNC(=S)NC(=O)c1ccco1	-5	2	-5	-5	0.32*
Clc1ccc2c(c1)c1cc(Cl)ccc1n2CN1CCOCC1	-2	1	3	6	0.088*
COC(=O)c1ccc(C=Nn2c(C)nc3ccccc3c2=O)cc1	nt	nt	nt	nt	0.66
Cc1ccn2c(Nc3ccc4c(c3)OCO4)c(-c3ccccn3)nc2c1	3	2	6	-12	0.43*
CCc1ccc(S(=O)(=O)NN=Cc2ccc([N+](=O)[O-])o2)cc1	nt	nt	nt	nt	0.52
O=C(O)COc1ccc(C=Nn2cnc3scc(-c4cccs4)c3c2=O)cc1	nt	nt	nt	nt	0.71
CSc1nc2cc(Oc3cccc(Cl)c3Cl)c(Cl)cc2[nH]1	5	3	1	-19	0.46*
COCCn1c(C)cc(C=NNC(=O)c2cccnc2)c1C	nt	nt	nt	nt	0.65
CCCCCCCCCCCCCCCC(O)C[N+](C)(C)CCO (stereo not drawn)	nt	3	nt	52*	nt
CN1CCN(C(c2ccccc2)c2ccccc2)CC1	-2	4	0	-10	0.68
COc1ccccc1C=NNC(=Nc1ccc(C)cc1)c1nc2ccccc2s1	nt	nt	nt	nt	0.68
Cc1cc(C)nc(N=C(N)Nc2ccc(-c3ccccc3)cc2)n1	nt	nt	nt	nt	0.53*
COc1cc2c(cc1OC)C1Cc3cc4c(cc3C(C2)N1C)OCO4 (stereo not drawn)	nt	nt	nt	nt	0.69
Cc1cc(Nc2ccc(Cl)cc2)nc(NCc2ccccc2)n1	5	4	3	-9	0.41*
CC1CCN(C(=O)c2ccc(S(=O)(=O)N3CCCC3)cc2)CC1	-1	3	4	55*	0.68
CN(C)c1ccc(C=c2c3ccccc3n3c2cc(-c2ccc(Cl)cc2)[n+]3C)cc1	nt	-1	nt	i	nt
COC(=O)COc1ccc(C=NNC(=O)c2ccc(N(Cc3ccccc3)S(C)(=O)=O)cc2)cc1	nt	nt	nt	nt	0.68
COC(=O)c1c(NC(=S)NN2CCN(C)CC2)sc2c1CCC(C)C2 (stereo not drawn)	-5	3	-3	14	0.48*
Cc1ccc(Nc2c(-c3ccccn3)nc3ccc(C)cn23)cc1	7	5	9	-4	0.46*
CCCCCCCC[n+]1cccc2c3ccccc3ccc21	2	7	3	9	0.48*
CC(C)(C)C(=O)Nc1ccc(Sc2ccc([N+](=O)[O-])cc2)cc1	-1	2	2	10	0.72
CCCS(=O)(=O)N1CCCC(C(=O)NCCCN2CCCC2=O)C1 (stereo not drawn)	11*	0	15*	4	0.68
